Measured values from PubChem BioAssay (NCATS).
Inconclusive results are not listed. Calls of active or inactive are those of the source. Calls follow the shape of the dose curve; as a rule, active = well fitted cell-killing curve with a large enough effect; inconclusive = small, poorly fitted or top-dose-only effect; inactive = no such curve, though single readings can be large or run the other way.

Assay: qHTS of pediatric cancer cell lines to identify multiple opportunities for drug repurposing: Primary screen for MG 63 (6-TG R) cells (AID 1347105); also: nearly all actives have a fitted effect of over 50% in size
Settings: MG 63 (6-TG R) viability, CellTiter-Glo, 48 h; series mostly up to 46 µM; activity change, negative = cytotoxic: at the top concentration
From the text: Drug repurposing or repositioning has been offered as a strategy for drug development in oncology programs. This approach has special potential for childhood cancers and other rare or orphan diseases, where the expected return on new drug development has been a disincentive to pharmaceuticals. […] In this project we exploit the poly-pharmacology of drugs to discover new indications via phenotypic screening of a panel of 19 well-characterized cell lines derived from solid tumors seen in children and adolescents. The goal is to identify approved drugs with previously unrecognized anticancer properties that has the potential to reveal new mechanisms and biological processes involved in carcinogenesis or drug resistance. We employed a titration-based paradigm (quantitative high-throughput screening or qHTS), where all compounds were tested at multiple concentrations for their effect on cell viability. Concentration-response curves (CRCs) were derived directly from the primary screen, and both potency and efficacy values were used to identify compounds with robust bioactivity profiles. We screened the NIH Chemical Genomics Center (NCGC) Pharmaceutical Collection (NPC) and Mechanism Interrogation Plate (MIPE) small molecule collections of approved and investigational compounds against these cell lines; and measured metabolically active cells after 48 hours of compound treatment as a proxy for cell viability. […] Assay Submitter: Nathalia J. Martinez, National Center for Advancing Translational Sciences, National Institutes of Health, Rockville, MD, USA; email: natalia.martinez@nih.gov Shen, M et al. Quantitative high-throughput phenotypic screening of pediatric cancer cell lines identifies multiple opportunities for drug repurposing. Oncotarget 2017 Dec 19;9(4):4758-4772. PMID 29435139.
The cells were obtained from University of North Carolina (UNC), Pediatric Preclinical Testing Program (PPT), and Coriell Institute (CI). qHTS cell viability assay: Cells were assayed in growth media at a density of 500-1,000 cells/well. Five microliters of cells were dispensed into 1,536-well, white, solid-bottom, TC-treated plates (Greiner Bio One) using a multidrop dispenser and incubated at 37 degrees C, 5% CO2, under a humidified atmosphere for 5 hours. Twenty-three nanoliters of compounds and controls (neutral control DMSO or positive control bortezomib at final concentration of 2.3 µM) were subsequently transferred by Kalypsys pintool. For primary screens, the MIPE collection was tested at 11-point dilutions (final concentrations range from 0.78 nM to 46 µM) and the NPC collection at 8-point dilutions (final concentrations range from 0.59 nM to 46 µM). Compounds tested in follow-up screens were assayed at 11-point dilutions. Cells were incubated for 48 hours, followed by addition of 3 µL of CellTiter-Glo (Promega). After a 15 min incubation at room temperature, samples were analyzed for luminescence intensity using a ViewLux High-throughput CCD imager equipped with clear filters.
% is scaled to controls: 0 for no effect and ±100 for the full control effect; potency is read from the fitted curve at half-maximal effect.

| SMILES | activity change, negative = cytotoxic | Potency |
| --- | --- | --- |
| CCOCCn1c(N2CCCN(C)CC2)nc2ccccc21 | -14.8% (inactive) |  |
| NS(=O)(=O)c1cc(C(=O)O)cc(N2CCCC2)c1Oc1ccccc1 | -9.68% (inactive) |  |
| CCc1nn(CCCN2CCN(c3cccc(Cl)c3)CC2)c(=O)n1CCOc1ccccc1 | -21.5% (inactive) |  |
| CCCCCCCCCCCCCCCC(=O)O | -6.63% (inactive) |  |
| O=C1c2cccc3c2[C@H](CCC3)CN1[C@@H]1CN2CCC1CC2 | -12.6% (inactive) |  |
| CC(C)[C@@H]1CC[C@@H](C)CC1=O | -18.1% (inactive) |  |
| O=S(c1cc(Cl)cc(Cl)c1O)c1cc(Cl)cc(Cl)c1O | -9.68% (inactive) |  |
| CCCCCCCCCCCCCCCCO | 9.11% (inactive) |  |
| CO[C@]12C[C@@H](COC(=O)c3cncc(Br)c3)CN(C)[C@@H]1Cc1cn(C)c3cccc2c13 | -18% (inactive) |  |
| CC[N+](C)(CC)CCOC(=O)C(O)(c1ccccc1)C1CCCCC1 (stereo not given) | 10.8% (inactive) |  |
| CCO[C@@H]1O[C@H](C(COCc2ccccc2)OCc2ccccc2)[C@H](OCc2ccccc2)[C@H]1O (stereo not given in full) |  | 10.6 µM (active) |
| COc1cc([C@H]2Oc3cc([C@H]4Oc5cc(O)cc(O)c5C(=O)[C@@H]4O)ccc3O[C@@H]2CO)ccc1O | -13% (inactive) |  |
| O=C(N/N=C/c1ccc([N+](=O)[O-])o1)c1ccc(O)cc1 | -47.3% (inactive) |  |
| C=CCN1CCc2nc(N)sc2CC1 | -6.47% (inactive) |  |
| Cc1cccc(C)c1NC(=O)c1ccccc1C(=O)O | 2.69% (inactive) |  |
| NCc1ccccc1Sc1ccccc1CO | -7.03% (inactive) |  |
| CN1CCc2cccc3c2[C@H]1Cc1ccc(O)c(O)c1-3 | 14.4% (inactive) |  |
| CCCN(CCC)S(=O)(=O)c1ccc(C(=O)O)cc1 | -7.81% (inactive) |  |
| OC1C(O)C(O)C(O)C(O)C1O (stereo not given) | -17% (inactive) |  |
| Cc1c[nH]c2ccccc12 | 4.45% (inactive) |  |

| SMILES | activity change, negative = cytotoxic | Potency |
| --- | --- | --- |
| CC(=O)NO | 2.49% (inactive) |  |
| COP(=O)(OC)OC(c1ccc(Cl)cc1)P(=O)(OC)OC (stereo not given) | -7.28% (inactive) |  |
| CC(=O)Nc1ccc(S(=O)(=O)Nc2ccc([N+](=O)[O-])cc2)cc1 | -22.7% (inactive) |  |
| CCOC(=O)c1ccc(N)cc1 | -33.9% (inactive) |  |
| OC[C@H]1O[C@@H]2O[C@H]3[C@H](O)[C@@H](O)[C@@H](O[C@H]4[C@H](O)[C@@H](O)[C@@H](O[C@H]5[C@H](O)[C@@H](O)[C@@H](O[C@H]6[C@H](O)[C@@H](O)[C@@H](O[C@H]7[C@H](O)[C@@H](O)[C@@H](O[C@H]8[C@H](O)[C@@H](O)[C@@H](O[C@H]1[C@H](O)[C@H]2O)O[C@@H]8CO)O[C@@H]7CO)O[C@@H]6CO)O[C@@H]5CO)O[C@@H]4CO)O[C@@H]3CO | -24.4% (inactive) |  |
| Cc1cn([C@H]2C[C@H](F)[C@@H](CO)O2)c(=O)[nH]c1=O | -3.85% (inactive) |  |
| CCN[C@@H]1C[C@H](N)[C@@H](OC2OC(CN)=CCC2N)[C@H](O)[C@H]1O[C@H]1OC[C@](C)(O)[C@H](NC)[C@H]1O (stereo not given in full) | -16.5% [at 0.597 µM] (inactive) |  |
| CCOC(=O)[C@H](CCc1ccccc1)N[C@@H](C)C(=O)N1[C@H](C(=O)O)C[C@@H]2CCC[C@@H]21 | -5.71% (inactive) |  |
| CCN(CC)CCNC(=O)c1cc(Br)c(N)cc1OC | -10.4% (inactive) |  |
| NC(=O)c1ccccc1O | -30.8% (inactive) |  |
| CCCCCCCCOc1ccc(C(=O)c2ccccc2)c(O)c1 | 12.5% (inactive) |  |
| NC(=O)n1c(O)c(C(=O)c2cccs2)c2cc(Cl)ccc21 | -25.6% (inactive) |  |
| COc1cc(N)c(Cl)cc1C(=O)NC1CCN(Cc2ccccc2)CC1 | -17.8% (inactive) |  |
| C[C@H]1[C@H]2CC[C@H]3[C@@H]4CC=C5C[C@@H](N(C)C)CC[C@]5(C)[C@H]4CC[C@]23CN1C | -15.5% (inactive) |  |
| COc1ccc(-c2cc(C(F)F)nn2-c2ccc(S(N)(=O)=O)cc2)cc1F | -18% (inactive) |  |
| Cc1ncc(CO)c(C=O)c1O | -8.99% (inactive) |  |
| FC1(F)C(F)(F)C(F)(F)C2(F)C(F)(F)C(F)(F)C(F)(F)C(F)(F)C2(F)C1(F)F (stereo not given) | -6.26% (inactive) |  |
| Cc1nc(-c2ccc(Cl)cc2)oc1COC(C)(C)C(=O)O | -29.9% (inactive) |  |
| Cn1c(=O)c2[nH]c(Br)nc2n(C)c1=O | -16.4% (inactive) |  |
| O=C1OC2(c3ccccc31)c1cc(Br)c(O)c(Br)c1Oc1c2cc(Br)c(O)c1Br | -26.3% (inactive) |  |
